Among the data in ChEMBL document CHEMBL3988442, “University of Dundee, Small-Polar-MMV Screening Library” (2021) are Percent Effect values, retold here.

Set-up in all cases: scale not given: direction of the effect not stated beside the values
For assay [1], the target named is Protein translocase subunit SecA (Escherichia coli (strain K12)) (UniProt P10408). Description: Assay to Identify E. coli SecA ATPase Inhibitors. It counts as functional. Conditions: 30 µM.
The target of assay [2] is T1, Ubiquitin-activating enzyme e1, putative (Leishmania donovani (strain BPK282A1)) (UniProt E9BSI1).
T1 sequence (whole entry): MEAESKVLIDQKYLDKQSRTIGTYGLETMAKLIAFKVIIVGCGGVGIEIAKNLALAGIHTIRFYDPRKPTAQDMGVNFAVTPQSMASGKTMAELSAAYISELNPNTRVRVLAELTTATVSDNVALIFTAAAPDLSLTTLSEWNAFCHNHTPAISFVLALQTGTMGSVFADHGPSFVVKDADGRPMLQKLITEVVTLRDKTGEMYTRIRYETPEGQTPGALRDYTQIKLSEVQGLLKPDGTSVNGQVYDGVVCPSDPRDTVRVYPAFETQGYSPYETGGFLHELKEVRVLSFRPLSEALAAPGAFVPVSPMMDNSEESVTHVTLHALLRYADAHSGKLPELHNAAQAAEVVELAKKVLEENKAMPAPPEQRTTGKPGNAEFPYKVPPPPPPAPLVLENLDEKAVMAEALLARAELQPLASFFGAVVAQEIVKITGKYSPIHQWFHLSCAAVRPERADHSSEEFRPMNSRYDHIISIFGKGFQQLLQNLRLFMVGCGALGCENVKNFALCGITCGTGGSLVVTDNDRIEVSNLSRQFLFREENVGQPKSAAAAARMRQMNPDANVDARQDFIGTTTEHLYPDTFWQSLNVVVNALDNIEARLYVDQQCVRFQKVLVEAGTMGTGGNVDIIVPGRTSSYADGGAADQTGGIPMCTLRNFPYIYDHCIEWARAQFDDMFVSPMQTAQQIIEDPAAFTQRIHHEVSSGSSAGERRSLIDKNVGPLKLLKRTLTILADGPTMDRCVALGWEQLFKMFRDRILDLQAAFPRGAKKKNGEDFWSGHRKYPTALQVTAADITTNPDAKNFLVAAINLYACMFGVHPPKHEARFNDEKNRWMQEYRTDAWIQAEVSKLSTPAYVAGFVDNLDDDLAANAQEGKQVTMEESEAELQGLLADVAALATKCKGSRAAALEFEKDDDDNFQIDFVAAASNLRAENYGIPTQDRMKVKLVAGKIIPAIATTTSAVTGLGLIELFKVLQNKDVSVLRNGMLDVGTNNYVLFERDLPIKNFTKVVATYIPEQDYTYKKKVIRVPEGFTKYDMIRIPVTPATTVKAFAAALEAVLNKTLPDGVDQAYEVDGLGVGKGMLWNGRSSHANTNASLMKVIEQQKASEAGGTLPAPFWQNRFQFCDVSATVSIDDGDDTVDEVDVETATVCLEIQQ
Description: Leishmania donovani Ubiquitin Activating Enzyme (LdE1). Conditions: 30 µM. Format: functional.

Assay [3] deals with AMP-activated protein kinase, AMPK (Homo sapiens) (UniProt P54646+O43741+P54619+Q9UGJ0+Q9Y478+Q13131+Q9UGI9). In words: AMP-dependent Kinase enzyme assay. An in vitro enzyme assay that detects ADP turnover that is directly proportional to AMPK activity. This uses naive AMPK that is activated during the assay with MK-8722. Format: functional. The conditions noted are these: 30 µM.

For assay [4], the target named is Sialic acid-binding Ig-like lectin 9 (Homo sapiens) (UniProt Q9Y336). In words: Hs-Siglec9 ALPHAscreen SOP 20170721. Conditions: 10 µM.
For the next assay, the system named is Trypanosoma cruzi. In words: Trypanosoma cruzi phosphomannomutase and mannose-1-phosphate guanylyltransferase assay. Format: functional. Conditions: 10 µM.
The target of assay [5] is T2, Arginase-2, mitochondrial (Homo sapiens) (UniProt P78540).
T2 sequence (whole entry): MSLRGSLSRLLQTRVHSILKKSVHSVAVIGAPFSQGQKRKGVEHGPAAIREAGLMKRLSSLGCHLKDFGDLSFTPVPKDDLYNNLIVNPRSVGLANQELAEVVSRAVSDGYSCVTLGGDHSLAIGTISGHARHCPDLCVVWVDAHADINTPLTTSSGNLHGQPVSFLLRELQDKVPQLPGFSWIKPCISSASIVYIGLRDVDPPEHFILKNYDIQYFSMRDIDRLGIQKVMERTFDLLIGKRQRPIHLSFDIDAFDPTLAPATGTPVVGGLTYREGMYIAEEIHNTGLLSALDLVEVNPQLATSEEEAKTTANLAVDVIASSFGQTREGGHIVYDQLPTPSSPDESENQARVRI
In words: in vitro enzyme assay to detect the production of urea directly proportional to the activity of Arginase II. Further: in the data most compounds retested in dose-response had high values. It counts as functional. The conditions noted are these: 33.3 µM.

For assay [6], the target named is T3, Proteasome subunit beta (Trypanosoma cruzi) (UniProt O96673).
T3 sequence (whole entry): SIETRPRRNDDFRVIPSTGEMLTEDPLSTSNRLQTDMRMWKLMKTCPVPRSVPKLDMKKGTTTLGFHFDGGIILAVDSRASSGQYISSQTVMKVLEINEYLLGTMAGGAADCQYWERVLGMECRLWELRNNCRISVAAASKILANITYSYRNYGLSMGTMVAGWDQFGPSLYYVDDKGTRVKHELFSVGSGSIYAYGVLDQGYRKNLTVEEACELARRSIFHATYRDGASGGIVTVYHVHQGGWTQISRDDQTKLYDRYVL
In words: Trypanosoma cruzi proteasome chymotrypsin-like activity (TcProtChymo) assay. Further: in the data most compounds retested in dose-response had high values. The conditions noted are these: 9.37 µM. Format: functional.

The species entered for a further assay is Homo sapiens. Description: To identify inhibition of the IFN signalling (Jak-Stat) pathway via expression of an eGFP reporter gene under the control of an IFN-stimulated response element (ISRE) containing MxA promoter. Format: functional. The conditions noted are these: 30 µM. In general terms: Reporter assays use an easily measured gene product as a stand-in for the process of interest.

The target in assay [7] is T4, Tyrosyl-tRNA synthetase, putative (Trypanosoma cruzi (strain CL Brener)) (UniProt Q4DSP6).
T4 sequence (whole entry): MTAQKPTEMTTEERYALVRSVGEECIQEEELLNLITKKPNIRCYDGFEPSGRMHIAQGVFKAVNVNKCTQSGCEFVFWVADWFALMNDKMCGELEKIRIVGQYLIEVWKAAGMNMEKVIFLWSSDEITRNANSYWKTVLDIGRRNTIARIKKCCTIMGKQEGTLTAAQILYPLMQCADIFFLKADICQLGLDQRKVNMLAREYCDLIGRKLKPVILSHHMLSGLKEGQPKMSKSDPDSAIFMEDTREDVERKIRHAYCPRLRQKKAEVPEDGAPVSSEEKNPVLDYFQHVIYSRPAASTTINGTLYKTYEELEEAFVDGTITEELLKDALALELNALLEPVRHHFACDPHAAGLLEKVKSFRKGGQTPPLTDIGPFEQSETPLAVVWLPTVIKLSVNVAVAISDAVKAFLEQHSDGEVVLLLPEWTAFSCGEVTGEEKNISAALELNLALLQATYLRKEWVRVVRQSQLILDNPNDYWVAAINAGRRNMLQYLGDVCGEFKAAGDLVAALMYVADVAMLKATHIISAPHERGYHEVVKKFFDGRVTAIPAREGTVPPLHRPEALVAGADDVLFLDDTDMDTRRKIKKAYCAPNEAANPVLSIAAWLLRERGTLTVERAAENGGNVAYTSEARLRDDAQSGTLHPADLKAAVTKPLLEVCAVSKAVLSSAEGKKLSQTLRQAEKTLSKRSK
Description: Trypanosoma cruzi tyrosyl tRNA synthetase (TcYRS) _High Tyrosine SOP. Further: in the data most compounds retested in dose-response had high values. Format: functional. The conditions noted are these: 30 µM.

In assay [8] the target is T4, Tyrosyl-tRNA synthetase, putative (Trypanosoma cruzi (strain CL Brener)). Description: Trypanosoma cruzi tyrosyl tRNA synthetase (TcYRS) SOP. It counts as functional. Conditions: 30 µM.
Assay [9] addresses Chromo domain-containing protein 1 (Saccharomyces cerevisiae (strain ATCC 204508 / S288c) (Baker's yeast)) (UniProt P32657). Description: ScCHD-1 Enzyme Inhibition Assay. Further: in the data most compounds retested in dose-response had high values. It counts as functional. The conditions noted are these: 30 µM.

Structures are written as SMILES. For some of these results: Measured potencies and affinities stand elsewhere.

Sequence of Sialic acid-binding Ig-like lectin 9 (Homo sapiens) (Q9Y336 whole entry): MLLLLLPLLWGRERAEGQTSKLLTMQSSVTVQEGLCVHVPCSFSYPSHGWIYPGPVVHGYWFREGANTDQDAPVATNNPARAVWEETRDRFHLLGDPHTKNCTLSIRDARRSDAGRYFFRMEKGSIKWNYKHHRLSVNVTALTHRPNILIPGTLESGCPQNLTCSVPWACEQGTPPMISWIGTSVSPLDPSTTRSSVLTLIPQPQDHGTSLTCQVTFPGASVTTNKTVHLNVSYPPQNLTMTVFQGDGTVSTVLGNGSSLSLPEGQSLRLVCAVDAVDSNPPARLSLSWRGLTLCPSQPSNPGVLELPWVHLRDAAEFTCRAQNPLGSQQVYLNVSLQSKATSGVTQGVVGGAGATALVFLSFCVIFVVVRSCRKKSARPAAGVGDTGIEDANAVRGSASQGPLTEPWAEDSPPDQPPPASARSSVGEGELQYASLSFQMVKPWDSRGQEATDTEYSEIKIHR
Sequence of Chromo domain-containing protein 1 (Saccharomyces cerevisiae (strain ATCC 204508 / S288c) (Baker's yeast)) (P32657 whole entry, the tested form may be a part): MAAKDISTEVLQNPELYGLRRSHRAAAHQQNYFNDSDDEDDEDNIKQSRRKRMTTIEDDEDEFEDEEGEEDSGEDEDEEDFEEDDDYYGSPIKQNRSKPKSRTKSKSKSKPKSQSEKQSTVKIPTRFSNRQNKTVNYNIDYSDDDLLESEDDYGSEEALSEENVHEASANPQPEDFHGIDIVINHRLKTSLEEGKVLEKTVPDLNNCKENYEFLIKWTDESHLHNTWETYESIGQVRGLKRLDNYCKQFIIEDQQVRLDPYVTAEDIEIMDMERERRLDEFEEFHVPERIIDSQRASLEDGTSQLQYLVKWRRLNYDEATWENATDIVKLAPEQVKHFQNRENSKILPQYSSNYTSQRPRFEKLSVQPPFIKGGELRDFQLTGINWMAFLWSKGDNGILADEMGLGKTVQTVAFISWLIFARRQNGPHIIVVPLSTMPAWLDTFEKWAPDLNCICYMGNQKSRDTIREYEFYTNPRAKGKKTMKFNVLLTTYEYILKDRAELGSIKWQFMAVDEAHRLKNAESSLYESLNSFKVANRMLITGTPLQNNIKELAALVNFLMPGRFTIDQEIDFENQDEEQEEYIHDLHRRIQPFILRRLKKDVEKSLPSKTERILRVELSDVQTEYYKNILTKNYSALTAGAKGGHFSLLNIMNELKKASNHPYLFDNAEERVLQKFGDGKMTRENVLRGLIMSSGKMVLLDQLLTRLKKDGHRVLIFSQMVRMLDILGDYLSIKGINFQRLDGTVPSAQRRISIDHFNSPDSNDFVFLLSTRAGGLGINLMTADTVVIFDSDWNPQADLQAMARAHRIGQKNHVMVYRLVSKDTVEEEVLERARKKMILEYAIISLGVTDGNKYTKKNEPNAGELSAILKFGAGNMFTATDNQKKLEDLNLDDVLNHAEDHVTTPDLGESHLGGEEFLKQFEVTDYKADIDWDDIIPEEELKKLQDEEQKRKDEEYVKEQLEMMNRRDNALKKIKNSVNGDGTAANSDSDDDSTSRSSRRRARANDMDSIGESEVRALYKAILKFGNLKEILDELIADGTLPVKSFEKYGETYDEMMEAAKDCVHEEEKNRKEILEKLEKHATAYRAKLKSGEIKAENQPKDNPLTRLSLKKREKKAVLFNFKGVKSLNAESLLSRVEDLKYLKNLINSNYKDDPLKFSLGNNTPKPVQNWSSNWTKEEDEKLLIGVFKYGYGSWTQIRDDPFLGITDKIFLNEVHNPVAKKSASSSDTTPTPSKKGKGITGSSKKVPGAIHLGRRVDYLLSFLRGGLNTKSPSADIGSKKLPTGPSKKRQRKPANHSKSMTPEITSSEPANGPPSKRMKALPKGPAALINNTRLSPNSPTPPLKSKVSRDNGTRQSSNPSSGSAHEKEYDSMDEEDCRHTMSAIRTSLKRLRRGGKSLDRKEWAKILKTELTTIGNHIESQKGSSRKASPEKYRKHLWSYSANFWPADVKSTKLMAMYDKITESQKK
Sequence of Protein translocase subunit SecA (Escherichia coli (strain K12)) (P10408 whole entry): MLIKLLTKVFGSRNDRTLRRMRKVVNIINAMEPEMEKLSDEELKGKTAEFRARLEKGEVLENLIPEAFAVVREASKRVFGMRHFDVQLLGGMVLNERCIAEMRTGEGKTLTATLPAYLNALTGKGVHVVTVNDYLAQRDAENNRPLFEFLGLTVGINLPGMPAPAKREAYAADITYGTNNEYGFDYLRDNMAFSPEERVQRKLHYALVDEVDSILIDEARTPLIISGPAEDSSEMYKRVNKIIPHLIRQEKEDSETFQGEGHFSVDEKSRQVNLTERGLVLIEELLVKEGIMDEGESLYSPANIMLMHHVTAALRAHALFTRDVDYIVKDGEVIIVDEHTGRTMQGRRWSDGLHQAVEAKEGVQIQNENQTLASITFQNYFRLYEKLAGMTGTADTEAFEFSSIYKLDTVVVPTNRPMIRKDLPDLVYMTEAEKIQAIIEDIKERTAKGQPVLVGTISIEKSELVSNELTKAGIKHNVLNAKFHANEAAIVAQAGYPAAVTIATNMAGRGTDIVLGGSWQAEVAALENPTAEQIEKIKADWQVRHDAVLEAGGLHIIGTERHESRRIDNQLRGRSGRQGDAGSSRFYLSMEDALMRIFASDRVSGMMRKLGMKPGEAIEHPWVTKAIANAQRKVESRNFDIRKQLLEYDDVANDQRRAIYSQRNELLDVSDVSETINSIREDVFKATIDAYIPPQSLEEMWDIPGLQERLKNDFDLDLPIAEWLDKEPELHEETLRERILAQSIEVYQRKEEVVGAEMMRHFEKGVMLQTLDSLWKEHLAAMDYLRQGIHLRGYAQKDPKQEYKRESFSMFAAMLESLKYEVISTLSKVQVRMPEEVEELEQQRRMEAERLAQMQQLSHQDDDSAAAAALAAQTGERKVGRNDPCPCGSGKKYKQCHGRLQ

In the case of `CCN1C[C@@H]2[C@@H](OC)CCN(S(=O)(=O)c3ccccc3)[C@@H]2C1`, the Percent Effect in assay [1] is -1.54%; in [2], 16%; in assay [3], 3.6%; in [4] it was -7.4%; with Trypanosoma cruzi, -7.48%; in assay [5] it was 0.233%. Also, the Percent Effect in [6] is 11.4%; in the assay listed under Homo sapiens it was -3.22%; in assay [7] it was 1.06%; in [8], 6.41%; in assay [9], -5.54%.

For `COC1CCN(C(=O)CCc2c(C)nc3ccnn3c2C)CC1`, the Percent Effect in assay [1] was -0.424%; in assay [2] it was 5.26%; in assay [3], 1.13%; in [4], -0.445%; in the assay with Trypanosoma cruzi, -3.64%; in assay [5] it was 5.4%. Further, the Percent Effect in assay [6] is 1.95%; in the assay filed under Homo sapiens, -10.2%; in assay [7] it was 4.43%; in assay [8] it was 6.17%; in assay [9], 5.83%.

In the case of `CNS(=O)(=O)c1ccc(C(=O)NCCNc2ncccn2)cc1`, the Percent Effect was -3.65% in [1]; 10.5% in assay [2]; -2.1% in [3]; -1.6% in assay [4]; -2.52% in the assay with Trypanosoma cruzi; -1.08% in assay [5]. Besides, the Percent Effect is 7.36% in [6]; -4.68% in the assay listed under Homo sapiens; 6.4% in [7]; 23.5% in assay [8]; -3.3% in [9].

On to `CCCc1nc(C)cc(N2CCC3(CCC(=O)N(CCOC)C3)CC2)n1`, for which the Percent Effect was -4.76% in assay [1]; 10.8% in assay [2]; -6.4% in assay [3]; -1.18% in assay [4]; -0.489% with Trypanosoma cruzi; -0.744% in [5]. The Percent Effect in [6] was 10.9%; in the assay listed under Homo sapiens, -7.21%; in [7] it was 4.3%; in assay [8], 13.6%; in assay [9] it was -3.56%.

For the molecule `CCn1cnnc1CNC(=O)N1CCN(Cc2ccccc2)CC1`, the Percent Effect in assay [1] was -4.19%; in [2] it was 26%; in [3], -4.86%; in [4], -6.22%; in the assay with Trypanosoma cruzi, 6.95%; in assay [5] it was -2.32%. The Percent Effect was 12.1% in assay [6]; 0.217% in the assay listed under Homo sapiens; 8.57% in assay [7]; 30.6% in assay [8]; -22.4% in assay [9].

Consider `Cn1c(CC2CCS(=O)(=O)C2)nnc1SCCOc1cccc(Cl)c1` (stereo unspecified), for which the Percent Effect in assay [1] was -2.94%; in assay [2] it was 10.8%; in [3], -5.55%; in [4] it was 20.9%; in the assay on Trypanosoma cruzi, 4.99%; in assay [5], 3.23%. Also, the Percent Effect in [6] was 14.8%; in the assay listed under Homo sapiens, -7.24%; in assay [7], 4.3%; in [8], 16.1%; in assay [9], -10.4%.

As for `Cc1noc(C2CCC3(CCN(C(=O)C4=CCCCC4)CC3)O2)n1` (stereo unspecified), the Percent Effect in assay [1] was -7.11%; in assay [2], 10.8%; in assay [3], -5.86%; in assay [4], 30.2%; in the assay on Trypanosoma cruzi, 3.42%; in assay [5], 3.23%. Besides, the Percent Effect was 8.67% in assay [6]; 3.52% in the assay filed under Homo sapiens; 8.6% in assay [7]; 16.1% in [8]; -7.09% in assay [9].

In the case of `CC(C)c1nc(CN2CCN(C(C)c3nc(C4CC4)no3)CC2)no1` (stereo unspecified), the Percent Effect in assay [1] was -0.845%; in [2] it was -3.8%; in assay [3], 4.42%; in assay [4], 1.01%; with Trypanosoma cruzi it was -1.13%; in assay [5] it was 1.07%. In addition, the Percent Effect in [6] is 3.09%; in the assay filed under Homo sapiens it was -8.78%; in [7], 2.08%; in [8], 2.53%; in assay [9], 2.13%.

For the molecule `CN(C)C(=O)CNC(=O)Nc1cccc(Cl)c1SC(F)F`, the Percent Effect in assay [1] is -3.28%; in [2], 1.39%; in [3] it was 2.42%; in [4], 11.5%; in the assay on Trypanosoma cruzi it was -7.09%; in assay [5] it was 1.77%. In addition, the Percent Effect in assay [6] is 1.05%; in the assay filed under Homo sapiens it was -0.391%; in [7], 1.05%; in assay [8], -2.56%; in assay [9], 0.00979%.

With `CN(c1ccc(F)c(F)c1)S(=O)(=O)c1cc(C(=O)O)cs1`, the Percent Effect in assay [1] was -0.362%; in assay [2], -5.41%; in assay [3], -0.676%; in assay [4], 1.81%; with Trypanosoma cruzi it was -6.32%; in assay [5], -1.6%. In addition, the Percent Effect in [6] was -5.95%; in the assay filed under Homo sapiens, 10.4%; in assay [7], -0.493%; in [8], -1.24%; in [9], -2.7%.

Turning to `O=C(NCCNC(=O)N1CCC(c2ccccc2)C1)C1CC1` (stereo unspecified), the Percent Effect in [1] was -2.18%; in assay [2] it was 18.9%; in assay [3] it was -5.02%; in assay [4], 22%; in the assay with Trypanosoma cruzi, 4.44%; in assay [5], 2.38%. For the same molecule, the Percent Effect in assay [6] was 15.5%; in the assay filed under Homo sapiens, 8.1%; in [7], 2.65%; in assay [8], 14.6%; in [9], -0.679%.
